AmpC inh no detg: blocks E. coli AmpC beta-lactamase in detergent-free assay | P00811 | AmpC nitrocefin hydrolysis, absorbance 480 nm, 0.0001% Triton | Potency, µM (doses to about 57.1 µM), inactives show top-dose activity change, negative = inhibition, hits mostly inhibitors | actives 0.52% (n = 330,000) | AID 485341;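 also: potency is read from the fitted curve at half-maximal effect; plate controls were no compound for no effect and no enzyme for full effect; nearly all actives have a fitted effect of over 20% in size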
Target sequence (P00811 whole entry, looked up): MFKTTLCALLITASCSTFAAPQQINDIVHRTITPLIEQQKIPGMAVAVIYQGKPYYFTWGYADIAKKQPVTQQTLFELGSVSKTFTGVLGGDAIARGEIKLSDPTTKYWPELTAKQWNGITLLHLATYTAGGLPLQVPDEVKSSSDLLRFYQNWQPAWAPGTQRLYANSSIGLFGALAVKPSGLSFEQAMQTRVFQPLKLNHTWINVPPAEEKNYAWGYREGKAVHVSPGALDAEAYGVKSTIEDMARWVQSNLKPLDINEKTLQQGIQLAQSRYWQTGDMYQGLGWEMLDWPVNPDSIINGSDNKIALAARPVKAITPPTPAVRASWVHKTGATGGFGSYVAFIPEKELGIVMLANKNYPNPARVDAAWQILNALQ
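20 mM phosphate pH 7.0 + 0.01% (detergent screen) or 0.0001% Triton X-100; 5.3 nM AmpC reagent; cpd preinc 15 min RT; nitrocefin (800 uM stock) to start; A480 q20 s × 4 min; Activity was normalised to no-enzyme and no-compound control wells.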
SARS PLpro yeast: SARS-CoV PLP inhibition in yeast; AID 485353; Potency, µM (series often up to 32.9 µM), inactives show at the top dose activity, positive = growth rescue, most hits filed as activators; actives 0.19% (n = 330,000); S. cerevisiae expressing SARS-CoV PLpro, growth rescue; calls by dose curve; also: potency is read from the fitted curve at half-maximal effect; 0% is about no effect; nearly all actives have a fitted effect of over 55% in size
AMA1 RON2 block: disrupts binding of P. falciparum AMA1 to RON2 | actives 0.2% (n = 360,000) | Potency, µM (top dose mostly 58.2 µM), for inactives: top-dose activity change, negative = inhibition, usual class: inhibitors | AlphaScreen AMA1-biotinylated RON2 peptide binding;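 also: potency is read from the fitted curve at half-maximal effect; 0% = vehicle wells and -100% = peptide control; nearly all actives have a fitted effect of over 45% in size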
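AMA1 (3D7) with his tag at 25 nM final met compounds first, then biotinylated RON2 peptide at 25 nM; detection used donor plus acceptor beads, 10 µg/mL apiece, read by AlphaScreen after 30 min at room temperature.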
AmpC detergent: blocks E. coli AmpC beta-lactamase in detergent assay; P00811; AmpC hydrolysis of nitrocefin, absorbance 480 nm, 0.01% Triton; Potency, µM (top dose mostly 114 µM), inactives show at the top dose activity change, negative = inhibition, usual class: inhibitors; actives 0.041% (n = 370,000);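 also: potency is read from the fitted curve at half-maximal effect; 0% = no-compound wells and -100% = no-enzyme wells; nearly all actives have a fitted effect of over 25% in size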
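AmpC (5.3 nM in the dispensed reagent) in 20 mM phosphate pH 7.0 with 0.01% (detergent screen) or 0.0001% Triton X-100 was preincubated with compounds for 15 min at room temperature. Nitrocefin was then added from an 800 uM solution, and hydrolysis was followed at 480 nm.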
CHX counter-1: counter-screen hit for Shiga toxin inhibitors, cycloheximide; max response, %; actives 12% (n = 300,000); cell reporter, cycloheximide protein synthesis inhibition counterscreen; AID 2314; in the data active = max response mostly above about 13%, no sharp cut-off; inactive = mostly below about 14%; also: read at 38.3 µM for the half of the compounds with a filed dose; 0% is about no effect
Shiga toxin inh: inhibitors of Shiga toxin in Vero cells; inhibition, % at 38.7 µM; actives 9.2% (n = 290,000); Vero cells, Shiga toxin protein synthesis inhibition reporter; in the data active = inhibition mostly above about 28%, no sharp cut-off; inactive = mostly below about 43%; also: 0% is about no effect
CHX counter-2: affects protein synthesis reporter in cycloheximide counter-screen; Cycloheximide counterscreen, protein synthesis reporter, Shiga toxin assay; Potency, µM (titrated, usually from 38.3 µM), inactives show at the highest dose activity (activation), most hits filed as activators; actives 3% (n = 510); shares compounds with Shiga toxin inh; calls by dose curve; also: potency is read from the fitted curve at half-maximal effect; 0% is about no effect
Starred values were filed as active, the others as inactive; ? = inconclusive; . = no result shown. The entries come from a sample that favours hits as a whole. Unless noted, calls follow the shape of the dose curve; as a rule, active = well fitted curve in the direction sought with a large enough effect; inconclusive = small, poorly fitted or top-dose-only effect, or another doubt; inactive = no such curve, though single readings can be large; an effect the other way counts as inactive or inconclusive.

SMILES	AmpC inh no detg	SARS PLpro yeast	AMA1 RON2 block	AmpC detergent	CHX counter-1	Shiga toxin inh	CHX counter-2
CSc1ccc(/C=C(\C#N)C(=O)NC2CCCCC2C)cc1 (stereo not given)	-23%	-12%	-2%	-7%	8	27*	3%
O=C1c2ccccc2NC(c2ccc(-c3ccc(C(F)(F)F)cc3)o2)N1O (stereo not given)	0%	13%	.	.	.	.	.
CCn1c(SCC(=O)N/N=C/c2ccc(OC)c(OC)c2)nc2ccccc21	2%	6%	0%	1%	2	-4	.
O=C(Cc1cccs1)Nc1nc(-c2ccc(F)c(F)c2)cs1	-41%	-5%	0%	9%	11	44*	4%
CN(C)CCCOc1ccc(Cl)cc1Br	-4%	-2%	-27%	-1%	-2	-9	.
Nc1nc(-c2ccc3c(c2)CCC(=O)N3)cs1	-35%	1%	-6%	-1%	7	42*	?
CCOC(=O)N1CCN(S(=O)(=O)c2ccc(C(=O)NNc3nc4c(C)cc(C)cc4s3)cc2)CC1	34%	?	83%	?	5	43*	-5%
O=C(Cc1c[nH]c2ccccc12)NCc1ccc(Cl)cc1	-34%	-2%	-6%	2%	10	30*	7%
Cc1cc(C)n(-c2nc(SCCN(C)C)c3c4c(sc3n2)COC(C)(C)C4)n1	13%	-3%	6%	-3%	-4	80*	-5%
C[C@@]12CCC3[C@@](CCC4[C@@]3(C)CCC[C@@]4(C)C(=O)NC3CCCCC3)(CC1=O)C2 (stereo not given in full)	10%	3%	3%	-6%	.	.	.
CC1Cc2ccccc2N1Cc1cccc(S(=O)(=O)N(C)C)c1 (stereo not given)	-16%	-2%	-14%	-7%	-3	-10	.
O=C(c1ccco1)N1CCN(c2ncccn2)CC1	-3%	2%	7%	-10%	6	7	.
CN(C)S(=O)(=O)c1ccc(C(=O)Nc2ccc(CN3CCCC3)cc2)cc1	15%	3%	0%	-6%	7	51*	1%
S=C(NCCCc1ccccc1)Nc1ccc(Cl)cc1	-29%	-97%	58%	-9%	-3	-1	.
CC1(C)C(=O)Nc2ccccc2N1C(=O)COc1cccnc1[N+](=O)[O-]	-16%	-1%	-4%	6%	-7	-26	.
CCOC(=O)Cc1csc(NC(=O)CSc2ncnc3c2cnn3-c2ccc(OC)cc2)n1	-18%	2%	4%	-13%	19	81*	?
Cc1ccc(Oc2nn[nH]n2)cc1	-17%	-2%	-5%	-18%	-2	47*	2%
Cc1cc(C)c(S(=O)(=O)N2CCN(C(=O)c3cc(=O)[nH]c4ccccc34)CC2)c(C)c1	57%	3%	0%	-3%	.	.	.
Cc1nn(C2CCCCC2)c(N)c1-c1ccccc1	-15%	-4%	-4%	?	-2	33*	3%
C=CCn1c(-c2ccc(OC)c(OC)c2)cs/c1=N\c1ccccn1	18%	?	23%	?	8	29*	5%
O=C(COc1ccc(Br)cc1Br)NC1CCS(=O)(=O)C1 (stereo not given)	0%	-5%	-4%	?	.	.	.
Cc1ccc(/C(O)=C2\C(=O)C(=O)N(c3cc(C)on3)C2c2cccc(Br)c2)cc1 (stereo not given)	-4%	4%	-6%	8%	2	39*	-3%
O=C(CSCc1ccco1)NC1CCCC1	-8%	5%	4%	-3%	3	29*	2%
O=C(NCCc1c[nH]c2ccccc12)C(F)(F)F	-17%	-3%	-6%	-4%	10	43*	-1%
CC(=O)c1cccc(NC(=O)/C(=C/c2ccco2)NC(=O)c2ccco2)c1	-15%	1%	3%	3%	2	27*	6%
SMILES	AmpC inh no detg	SARS PLpro yeast	AMA1 RON2 block	AmpC detergent	CHX counter-1	Shiga toxin inh	CHX counter-2
COc1ccccc1CNC(=O)c1csc2c1CCCC2	-19%	-6%	-2%	2%	6	39*	3%
COc1cc(/C=C2/C(=O)c3cccc([N+](=O)[O-])c3C2=O)c(Br)cc1O	-35%	-54%	?	-11%	4	61*	?
Cc1ccc(CSc2nnc(CCCCCNC(=O)OC(C)(C)C)o2)cc1	95%	0%	-12%	-1%	-3	25*	-1%
CCNc1nnc(-c2ccccc2OC)s1	-17%	-5%	10%	-16%	-1	73*	4%
Cc1cc(Cn2nnc(-c3ccc(Br)cc3)n2)cc(C)c1O	-25%	1%	-9%	?	.	.	.
Cc1ccc(NC(=O)Nc2nnc([C@@H]3C[C@H](O)[C@@H](CO)O3)s2)cc1	.	.	1%	.	.	.	.
O=C(CCN1C(=O)c2cccc3cccc(c23)C1=O)NC1CCS(=O)(=O)C1 (stereo not given)	-10%	2%	2%	-7%	9	75*	0%
O=C(Nc1ccc(Cl)cc1)C1CCN(C(=O)c2cccs2)CC1	-19%	-1%	-13%	-1%	-3	104*	-5%
O=C(NCc1ccco1)c1noc2c1CCCC2	-16%	7%	-1%	-10%	10	42*	?
CCn1c(/C=C/c2cc[n+](C)cc2)nc2ccccc21	-6%	2%	-9%	?	-1	-7	.
COc1ccccc1CN(C)S(=O)(=O)c1cccs1	-19%	4%	10%	-14%	6	69*	3%
Cc1sc(NC(=S)NC(=O)c2ccccc2)c(C#N)c1C	.	.	17%	.	.	.	.
CCn1ccc(C(=O)NC2=NCCS2)n1	-23%	-14%	11%	26%	17	31*	6%
Fc1ccccc1CNc1ccc(Cl)c(Cl)c1	-20%	0%	23%	-10%	19	59	.
COc1ccc(Cc2nnc(NS(=O)(=O)c3ccccc3)s2)cc1	-37%	1%	?	-3%	1	-3	.
c1ccc2ncccc2c1	-19%	2%	11%	.	.	.	.
COc1ccc(N2CCN(C(=O)c3cccc(NS(=O)(=O)c4cccc(F)c4)c3)CC2)cc1	-17%	-1%	-7%	3%	-2	4	.
CC(C)Cc1nc2oc3c(NCC4CCCO4)ncnc3c2c2c1CCC2 (stereo not given)	69%	-2%	-4%	?	-4	58*	-4%
COC(=O)c1c(NS(C)(=O)=O)sc2c1CCCC2	-14%	-4%	-5%	-2%	-2	28*	0%
